# PABP FP inh – PABP-poly(A) binding inhibition; P11940; PABP-poly(A) RNA binding, fluorescence polarization; inhibition, % at 35 µM; hit rate 1% among 290,000; AID 2014;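 note: calls also rest on retests at 20 µM and on dose response follow-up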
# Efflux pump inh – blocks antifungal efflux pumps in multiplex yeast assay. S. cerevisiae Candida pump triplex, Nile Red efflux. inhibition, % at 10 µM. hit rate 0.44% among 330,000. AID 485275;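 active = plate passing quality check with inhibition over a set limit, or well fluorescence over plate mean plus 4 SD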;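 note: Nile Red retained in pooled yeast measured as flow cytometry median fluorescence; 0% = buffer negative control and 100% = Enniatin B positive control; higher means more Nile Red kept so more efflux inhibition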
# PABP1 MLLE inh – inhibitors of microRNA-mediated deadenylation, human PABP1 MLLE binding; P11940; GST-MLLE / FITC-PAM2 fluorescence polarization; inhibition, % at 20 µM; hit rate 0.36% among 360,000; AID 588489; in the data active = inhibition above about 35%, passing the limit was not always enough;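 note: plate controls were DMSO wells with GST-MLLE for no effect and wells lacking GST-MLLE protein for full effect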
# SUMO HTRF inh – SUMOylation inhibition. HTRF SUMOylation assay, SAE1/SAE2 + UBC9, in vitro. AID 2006. hit rate 0.36% among 290,000. P63279. inhibition, % at 35 µM; in the data active = inhibition above about 50%, passing the limit was not always enough; inconclusive = no clear call, values can overlap the other calls
# Target sequence (P63279 whole entry, looked up): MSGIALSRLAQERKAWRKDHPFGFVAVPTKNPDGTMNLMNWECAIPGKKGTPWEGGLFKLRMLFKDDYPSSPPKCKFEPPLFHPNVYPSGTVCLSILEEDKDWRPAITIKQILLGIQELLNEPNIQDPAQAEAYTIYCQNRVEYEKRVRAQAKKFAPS
# ALR H2O2 inh – human ALR oxidase inhibition via reduced H2O2 | P55789 | purified ALR, DTT oxidation, H2O2 HRP-luminol luminescence | inhibition, % (concentration not given with the values) | hit rate 3.8% among 290,000 | AID 485317;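 active = mean replicate inhibition above about 79%, with every replicate also reaching it, limit read from the data; inconclusive = only one of the two criteria met; inactive = mean below limit and not every replicate reaching it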
# eIF4H inh – inhibitors of RNA binding by human eIF4H; AID 2012; eIF4H fluorescence polarization binding assay; hit rate 0.94% among 290,000; inhibition, % at 35 µM; Q15056;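 note: calls also rest on retests at 20 µM and on dose response follow-up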
# * hit, by the source's call; ? = inconclusive; · = no result given; + = active, no number. Rows were chosen to be rich in hits. Some 4.7% of all compounds tested hit in one or more screens of this group. Unless noted, the rule behind the calls is not given here.
SMILES,PABP FP inh,Efflux pump inh,PABP1 MLLE inh,SUMO HTRF inh,ALR H2O2 inh,eIF4H inh
N=C(N)SCc1ccccc1Cl,9,0,-5,5,100*,-2
O=C1NC(=S)NC(=O)C1Nc1ccc(Cl)cc1,·,·,17,·,·,·
Cc1sc(NC(=O)CSC2=NCCS2)nc1-c1ccccc1,9,0,9,-8,99*,1
COC(=O)c1nc(NC(=O)c2cc(OC)c(OC)c(OC)c2)n[nH]1,-5,0,12,18,98*,1
O=C(O)C1Cc2ccccc2CN1S(=O)(=O)c1ccc2ccccc2c1 (stereo not given),17,0,-1,4,95*,11
CCCn1c(O)c(CN2CCCCC2)c(C)c(C#N)c1=O,?,0,29,37,-14,?
Cc1ccc(/C=C/C(=O)NCc2ccc3c(c2)OCO3)o1,5,0,13,0,92*,-5
COc1ccc(-n2c(C)cc(C(=O)CSc3ccc(NC(C)=O)cc3)c2C)cc1,0,0,19,-7,97*,-10
CCCCNC(=S)NNC(=O)c1csc(C)c1,53*,0,-18,8,16,+
COc1c(/C=N/Nc2ccc(C(=O)O)cc2)c(CCN(C)C(C)=O)cc2c1OCO2,4,0,18,15,97*,-12
CCOC(=O)C1=C(C)N=c2s/c(=C/c3ccc(OCC(=O)O)cc3)c(=O)n2C1c1ccc(SC)cc1 (stereo not given),43*,0,-129,29,-7,63*
COc1ccc2nc(Cl)c(C3CC(c4ccco4)=NN3C(=O)CCC(=O)O)cc2c1 (stereo not given),4,0,-2,37,5,92*
CCN(CC)c1ccc(NC(=S)NC(=O)C2CCC2)cc1,-3,0,17,-5,99*,-10
Cn1c(=O)[nH]c(=O)c2c1nc(Br)n2CC(O)COCc1ccccc1 (stereo not given),3,0,8,11,91*,-2
CCCOc1ccc(Cn2c(C)nc([N+](=O)[O-])c2SCC(O)COC)cc1[N+](=O)[O-] (stereo not given),-6,0,-5,28,99*,-10
CCOC(=O)N1CCN(C(=O)CSCC(=O)Nc2nc(-c3ccc(-c4ccccc4)cc3)cs2)CC1,6,1,3,-9,4,-1
COc1cccc(NC(=S)Nc2ccc(F)cc2)c1,0,0,27,-4,45,-6
O=C(CCC1CCCCC1)Nc1nncs1,0,0,-15,-2,-5,4
CC(C)(C)NC(=O)CSc1nnc(-c2ccccn2)n1Cc1ccccc1,1,0,1,6,13,-3
Cc1cc(Nc2ccccc2C(=O)O)n(-c2cccc(Cl)c2)n1,8,0,10,22,98*,-4
CCN(CC)S(=O)(=O)c1ccc(S(=O)(=O)N2CCC(N3CCCCC3)CC2)cc1,3,0,11,-12,4,-6
CC1CCCC(NC(=O)c2cccc(S(=O)(=O)N3CCCCC3)c2)C1C (stereo not given),3,0,-16,7,-10,4
Cc1ccccc1NC(=O)CN1C(=O)S/C(=C\c2ccc(-c3cc(C(=O)O)ccc3C)o2)C1=O,?,·,-10,·,·,?
COc1ccccc1NC(=O)c1sc2nc(C)cc(C)c2c1N,·,0,12,·,·,·
Cc1ccc(-c2csc(N)n2)s1,47,0,22,35,99*,5
SMILES,PABP FP inh,Efflux pump inh,PABP1 MLLE inh,SUMO HTRF inh,ALR H2O2 inh,eIF4H inh
O=C(COc1ccccc1)Nc1cccc(-c2nn[nH]n2)c1,5,0,-2,-2,99*,-4
COc1cc2c(cc1NC(=O)Nc1ccc(F)cc1)oc1ccccc12,11*,0,1,-3,-8,92*
CCCc1nc2ccc(Cl)cn2c1Cc1ccsc1,·,·,44*,·,·,·
O=C(CSc1nnc(NC(=O)C2CCC2)s1)Nc1ccccc1F,4,0,0,0,2,4
CCC(NC(=O)Cc1c(C)c2ccc(OC)c(C)c2oc1=O)C(=O)NC(Cc1ccc(Cl)cc1)C(=O)O (stereo not given),0,0,-5,26,-4,4
COc1ccc(C(=O)CC(=O)C(=O)Nc2ccccc2)cc1,3,0,-6,3,11,-4
Cc1nc2cc(NC(=O)c3ccc(S(=O)(=O)N(C)c4ccccc4)cc3)ccc2o1,-1,0,-14,3,0,-3
O=c1c2ccccc2nc2ccc(NCc3ccco3)nn12,76*,0,81,28,·,43
CCCOc1ccc(/C=C/C(=O)N2CCN(C(=O)c3ccco3)CC2)cc1OC,·,·,9,·,·,·
COc1cc(/C=N/NC(=O)c2nnn(-c3nonc3N)c2C(C)C)ccc1OCc1ccccc1,2,0,-16,-20,-3,-2
CCC(=O)N1CCN(c2ccc(NC(=O)COc3ccccc3[N+](=O)[O-])cc2)CC1,-32,0,-6,8,-1,4
Cc1ccc(CNC(=O)CN(C)C2=NS(=O)(=O)c3ccccc32)cc1,·,0,18,·,-10,·
Cc1nn(CC(=O)NCCc2ccc(Cl)cc2)c(=O)c2cccn12,-2,0,6,0,-9,-2
COc1c(NC=O)c2c(c([N+](=O)[O-])c1OC)C(=O)OC2,·,·,-10,·,·,·
NC(=O)C1(C(N)=O)OC1c1ccccc1 (stereo not given),10,0,-12,20,-3,-5
CC(=O)Nc1cccc(-c2csc(NCc3ccccc3)n2)c1,9,0,4,-3,67,-3
COc1cc(NS(=O)(=O)c2ccc(NC(=S)NC(=O)C3CCCC3)cc2)nc(OC)n1,28,0,20,-3,13,1
CCCCCCc1c(C)c2ccc(OCC(=O)N[C@@H](Cc3ccccc3)C(=O)O)cc2oc1=O,-3,0,16,38,97*,77
CCN1C(=S)SC(=O)C1=C1C=C(C)N(CCOC)C(C)=C1,19,·,·,27,·,1
COc1cc(C(=O)OCC(=O)NC2CCCC2)cc(OC)c1OC,0,0,-6,1,-19,-2
CN(CCO)c1ccc(C=NNc2ccc([N+](=O)[O-])cc2S(=O)(=O)Nc2ccccc2C(=O)O)cc1,·,0,-135,·,99*,·
Cc1nnc2sc(SCC(=O)Nc3cccc(Cl)c3)nn2c1=O,6,0,13,-3,98*,-9
CCCCNC(=O)c1sc(=S)n(-c2ccccc2OC)c1N,-2,0,45*,4,48,2
c1cc2cn[nH]c2cc1NC1CCCCCC1,45,0,14,26,99*,44
COc1ccc(/C=C2\CCCC(C(=O)C(F)(F)F)=C2O)cc1,-5,0,26,-7,20,0
Cc1ccc(C(=O)CSc2nc(C)cc(=O)[nH]2)cc1,-1,0,24,-21,98*,-1
O=C(CSc1nc2ccccc2o1)N/N=C/c1ccc(O)c(O)c1,30,0,0,-13,88*,41
Nc1ccc(-c2nc3ccc([N+](=O)[O-])cc3[nH]2)cc1,8,0,5,3,97*,4
Cc1c(CCC(=O)NCCCCCC(=O)O)c(=O)oc2cc3occ(-c4ccccc4)c3cc12,49*,1,12,17,-2,72*

# Assay outcomes as filed in PubChem BioAssay.
